From PubChem BioAssay
Pf growth 96h: P. falciparum growth inhibition at 96 hour, primary screen for plastid delayed-death inhibitors | Potency, µM (top dose mostly 28.7 µM), most hits filed as inhibitors | AID 504834 | 6.9% of 320,000 active | P. falciparum luciferase reporter growth, 96 h
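Infected RBCs, 2% Hct / 0.05% parasitemia final; luciferase-reporter P. falciparum; cpd 96 h, 37 C, 5% CO2; luciferase detection reagent; luminescence.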
Sm TGR inh: inhibitors of Schistosoma mansoni thioredoxin glutathione reductase; Potency, µM (series often up to 114 µM), most hits filed as inhibitors; AID 485364; 3% of 360,000 active; Q962Y6; purified TGR, DTNB reduction, TNB absorbance 405 nm; note: nearly all actives have a fitted effect of over 60% in size
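First, TGR (20 nM dispensed) and NADPH were mixed with compound. Second, a 15 min room-temperature incubation followed. Third, further NADPH and then DTNB were added to start the reaction. Finally, TNB absorbance was monitored kinetically.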
SARS PLP yeast: blocks SARS-CoV papain-like protease in a yeast assay | S. cerevisiae expressing SARS-CoV PLpro, growth rescue | Potency, µM (series often up to 32.9 µM), most hits filed as activators | 0.19% of 330,000 active | AID 485353; calls by dose curve; note: nearly all actives have a fitted effect of over 55% in size
Pf growth 48h: inhibits P. falciparum growth in the first generation, 48 h | P. falciparum luciferase growth in erythrocytes, 48 h | Potency, µM (highest dose often 28.7 µM), actives largely listed as inhibitors | 5.9% of 310,000 active
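Growth was read as firefly luciferase luminescence after a 48 h, 37 C, 5% CO2 exposure of compounds to reporter-bearing P. falciparum cultures (0.1% parasitemia, 2% hematocrit final) in Albumax-supplemented RPMI 1640.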
Each line names hits and unclear results; the compound was inactive in the other large screens. Hits are enriched below; roughly 12% of the tested compounds scored in any of these assays. Unless noted, calls come from the whole dose curve; as a rule, active = well fitted curve in the direction sought with a large enough effect; inconclusive = small, poorly fitted or top-dose-only effect, or another doubt; inactive = no such curve, though single readings can be large; an effect the other way counts as inactive or inconclusive.

Cc1cc([N+](=O)[O-])cc(C)c1OCC(=O)N/N=C/c1ccc(OC(=O)c2ccccc2Br)cc1	Pf growth 96h 10.4µM
O=S(=O)(c1ccc(F)cc1)c1nc(-c2ccccc2F)oc1N1CCCCC1	Sm TGR inh 10µM, Pf growth 48h inconclusive (no result: Pf growth 96h)
Cc1ccc(CN(C)C(=O)c2ccc(S(=O)(=O)N(C)c3ccccc3)cc2)o1	Pf growth 96h inconclusive, Sm TGR inh 11µM
COc1cccc(C(C(=O)NC2CCCC2)N(C(=O)c2ccco2)c2ccc(NC(C)=O)cc2)c1OC (centres undefined)	Pf growth 48h 1µM
CC(C)n1cc(/C=C2\NC(=O)N(c3cccc(Cl)c3)C2=O)c2ccccc21	Pf growth 96h inconclusive (no result: Pf growth 48h)
CCN(CC(=O)Nc1c(F)cccc1F)C(=O)CCNC(=O)c1ccc([N+](=O)[O-])cc1	none
COc1ccc(S(=O)(=O)N2CCN(CC(=O)NC3CCCC3)CC2)cc1	Pf growth 96h inconclusive
Cc1ccc(S(=O)(=O)c2nc(-c3ccccc3F)oc2N2CC(C)OC(C)C2)cc1 (centres undefined)	Pf growth 96h inconclusive, Sm TGR inh 20µM
COc1cccc(CC(=O)Nc2ccc3c(c2)OC2(CCCC2)O3)c1	none
O=C(NNc1ccccc1Br)C(O)(c1cccc(C(F)(F)F)c1)c1cccc(C(F)(F)F)c1	Pf growth 96h 2.33µM, Pf growth 48h 2.62µM
Cc1cc(C)cc(NC(=O)Cn2c(=O)n(-c3cc(C)cc(C)c3)c(=O)c3oc4ccccc4c32)c1	none (no result: Pf growth 96h, SARS PLP yeast, Pf growth 48h)
COc1ccc2cc1Oc1ccc(cc1)C[C@H]1c3cc(c(OC)cc3CCN1C)Oc1c(OC)c(OC)cc3c1[C@H](C2)N(C)CC3	Pf growth 96h 2.08µM, Pf growth 48h 2.08µM
Cc1ccc(NC(=O)c2cc(S(=O)(=O)N3CCc4ccccc43)cn2C)cc1	Pf growth 96h inconclusive, Pf growth 48h inconclusive
CC(=O)Nc1ccc(NC(=O)Oc2ccccc2)cc1	Pf growth 96h inconclusive
O=C(/C=C/c1ccco1)Nc1ccccc1C(=O)Nc1cccc(C(=O)O)c1	Sm TGR inh 25µM
CC(=O)N(C)c1ccc(OCC(O)CN(c2ccccc2C)S(=O)(=O)c2ccc(C)cc2)cc1 (centres undefined)	Pf growth 96h 2.9µM, Pf growth 48h 13µM
CC(=O)c1ccc(N2CCN(C(=O)c3ccc4c(=O)n(-c5ccccc5)c(=O)[nH]c4c3)CC2)cc1	Pf growth 96h inconclusive, Pf growth 48h 10µM
CCOC(=O)C1=C(COC(=O)CCOc2ccccc2C)NC(=O)NC1C (centres undefined)	none
Cc1cc(Cl)ccc1NC(=O)CN(c1ccccc1Br)S(C)(=O)=O	none (no result: Pf growth 96h, SARS PLP yeast, Pf growth 48h)
COc1ccccc1-c1nc(S(=O)(=O)c2ccccc2)c(N2CCCCC2)o1	Sm TGR inh 0.794µM
COc1cc(NC(=O)Cc2ccc(OC)c(S(=O)(=O)N3CCOCC3)c2)c(OC)cc1Cl	Pf growth 96h 14.7µM, Pf growth 48h inconclusive
O=C(Cc1ccc(S(=O)(=O)N2CCCCC2)s1)Nc1ccc(F)cc1F	Pf growth 96h 13.1µM
Cc1ccc(Cn2c(C)c(CNC3CCCCC3)c(C(=O)O)c2C)cc1	none (no result: Pf growth 96h, SARS PLP yeast, Pf growth 48h)
Cc1nn(C)c2ncc(C(N)=O)c(Oc3cccnc3)c12	none
CN1/C(=C\C(=S)NC(=O)c2cccc(Br)c2)C(C)(C)c2ccccc21	Pf growth 96h 11.7µM, Pf growth 48h inconclusive
Cc1c(Cl)cccc1-n1ncc(C(=O)NCCN2CCN(C)CC2)c1C1CCN(C(=O)OC(C)(C)C)CC1	none (no result: Pf growth 96h, SARS PLP yeast, Pf growth 48h)
Cc1ccc(N2C(=O)NC(=O)/C(=C\c3cnc(-c4ccccc4)nc3)C2=O)cc1	Sm TGR inh 1.6µM, SARS PLP yeast inconclusive
O=C(CCc1ccccc1)Nc1ccccc1C(=O)NCc1ccco1	Pf growth 96h 13µM, Pf growth 48h inconclusive
O=C(CCN1CCCCC1)c1ccc2c(c1)OCCO2	none
COc1ccccc1CNC(=O)CCS(=O)(=O)c1ccc2c(c1)CC(C)N2C(=O)C1CC1 (centres undefined)	Pf growth 48h inconclusive
COC(=O)CN1C(=O)[C@H]2[C@@H](c3ccc(C)o3)N3C(=O)CN(Cc4ccccc4)C(=O)[C@@]3(Cc3ccccc3)[C@H]2C1=O	Sm TGR inh inconclusive, Pf growth 48h inconclusive
CCCNC(=O)C1CN(C(=O)c2nn(Cc3ccccc3)c(=O)c3ccccc23)c2ccccc2O1 (centres undefined)	Pf growth 96h 11.7µM, Pf growth 48h 10.4µM
COC(=O)c1cc(C(C)=O)c(C)[nH]c1=O	Pf growth 96h 5.22µM (no result: Sm TGR inh)
COc1nc(N2CCOCC2)nc(C)c1[N+](=O)[O-]	Pf growth 96h 12µM
Cc1ccccc1CC(=O)NCC1CCCCC1	Pf growth 96h 12µM
O=C(O)/C=C/C(=O)Nc1ccccc1C(=O)Nc1ccccc1	Sm TGR inh 35µM, Pf growth 48h inconclusive
O=C(CSc1ccccc1)NN1C(=O)c2ccccc2C1=O	Pf growth 96h 9.3µM (no result: Sm TGR inh)
CSc1ncc(/C=C2/C(=O)NC(=O)N(c3ccc(C)cc3)C2=O)cn1	Sm TGR inh 2.5µM
O=C(Cc1ccc(S(=O)(=O)N2CCOCC2)s1)Nc1cc(Cl)ccc1Cl	Pf growth 96h inconclusive, Pf growth 48h 13.1µM
CCOC(=O)c1c(S(=O)(=O)NC2CCN(C(=O)OCC)CC2)c(C)n(C)c1C	none
O=C(C1=C[C@H](c2ccc(C(F)(F)F)cc2)C[C@H](OCCCCO)O1)N1CCN(Cc2ccc3c(c2)OCO3)CC1	Pf growth 96h 3.7µM, Sm TGR inh inconclusive, Pf growth 48h 5.86µM
C=C(C)Cn1c(SCC(=O)c2ccc(OC)cc2)nc2sc3c(c2c1=O)CCCC3	none (no result: Pf growth 96h, SARS PLP yeast, Pf growth 48h)
Cc1cc(C(=O)N/N=C/c2ccc(Cl)c([N+](=O)[O-])c2)c(C)n1-c1ccc(F)cc1	Pf growth 96h 13.1µM, Pf growth 48h 13.1µM
CC(NC(=O)C1CCC1)c1ccccc1 (centres undefined)	none (no result: Pf growth 96h)
COc1ccc(Cl)cc1NC(=O)CN(C)C(=O)c1ccc(C)s1	none
COCCCN=C1NN=C(c2cc(C)n(-c3ccccc3F)c2C)CS1	none
Cc1ccc(N(CC(=O)Nc2cc(Cl)ccc2Oc2ccccc2)S(C)(=O)=O)c(C)c1	Pf growth 96h 11.7µM (no result: Pf growth 48h)
COc1cccc(C(C(=O)NC2CCCC2)N(C(=O)c2ccco2)c2ccccc2)c1OC (centres undefined)	Pf growth 48h 9.3µM
CCOc1ccc(C(=O)c2cn(Cc3ccccc3)c3c(F)cc(F)cc3c2=O)cc1	none (no result: Pf growth 96h, SARS PLP yeast, Pf growth 48h)
COc1ccc(-n2c(=S)[nH]c3cc(C(=O)N4CCN(c5ccccc5)CC4)ccc3c2=O)cc1	Pf growth 96h 2.1µM, Sm TGR inh inconclusive
Cc1sc(N)nc1-c1ccc(Oc2ccccc2)cc1	Pf growth 96h inconclusive
Cc1ccc(N2C(=O)NC(=O)/C(=C/c3cnn(-c4ccc(C)cc4)c3)C2=O)cc1	none
COc1ccccc1NC(=O)c1cc(=O)c2ccc(C)c(C)c2o1	none (no result: Pf growth 96h, SARS PLP yeast, Pf growth 48h)
CNc1c(NC(=O)c2cc(OC)cc(OC)c2)c(=O)oc2ccccc12	none (no result: Pf growth 96h, SARS PLP yeast, Pf growth 48h)
Cc1ccc(N(CC(=O)NCc2cccnc2)S(C)(=O)=O)cc1C	Pf growth 96h 4.15µM
